Records with an inconclusive call do not appear. Active and inactive are the calls of the source. The call rests on the fitted dose curve; in most records, active means well fitted cell-killing curve with a large enough effect; inconclusive means small, poorly fitted or top-dose-only effect, or effect the other way; inactive means no such curve, though single readings can be large or run the other way.

The results in this text go back to PubChem BioAssay (NCATS).
Potency means the concentration at half of the fitted maximal effect.

The first assay is described as follows: Quantitative High-Throughput drug screen in 47 multiple myeloma cell lines against the NCATS MIPE library collection: XG6_PLB cell viability assay (AID 1919865). Further: nearly all actives have a fitted effect of over 40% in size. The settings on record: XG6 myeloma viability, CellTiter-Glo ATP luminescence, 48 h; series mostly up to 45.8 µM. The essentials:
(§1)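 qHTS format: cells plated (500/well), pin-dosed with MIPE 4.0 compounds, kept 48 h at 37 °C. Readout was CellTiter-Glo luminescence, median RLU.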
(In general: In ATP-based viability assays light output follows the ATP content of the culture.)
In the case of `CC(=O)OCC(=O)[C@@]1(O)[C@H](C)C[C@H]2[C@@H]3C=C(C)C4=Cc5c(cnn5-c5ccccc5)C[C@]4(C)[C@@H]3[C@@H](O)C[C@@]21C`, the Potency was 4180 nM (active).
Still for that read-out and setting: as for `CC1(C)CCC(c2ccc(Cl)cc2)=C(CN2CCN(c3ccc(C(=O)NS(=O)(=O)c4ccc(N[C@H](CCN5CCOCC5)CSc5ccccc5)c(S(=O)(=O)C(F)(F)F)c4)cc3)CC2)C1`, the figure is 11800 nM (active); as for `CCn1cc(-c2ccnc3[nH]c(-c4cccc(CN(C)C)c4)cc23)c(-c2ccc(NC(=O)N(C)C)cc2)n1`, 935 nM (active).
As for `O=C(c1ccc(Nc2nccc(-c3cc4ccccc4s3)n2)cc1)N1CCC(N2CCCC2)CC1`, the Potency was 1870 nM (active).
With `CNC(=O)c1ccc(N2C(=S)N(c3cnc(C#N)c(C(F)(F)F)c3)C(=O)C23CCC3)cc1F`, the Potency was 93.5 nM (active).
Consider `c1nc2nc(Nc3ccc(N4CCOCC4)cc3)nc(NC3CCCCC3)c2[nH]1`, for which the Potency was 2090 nM (active).
For the compound `CC(C)c1cc(C(=O)N2Cc3ccc(CN4CCN(C)CC4)cc3C2)c(O)cc1O`, the Potency was 296 nM (active).

A short description of the next assay: Quantitative High-Throughput drug screen in 47 multiple myeloma cell lines against the NCATS MIPE library collection: XG1_PLB cell viability assay (AID 1919866). Further: nearly all actives have a fitted effect of over 35% in size. The note with it: CellTiter-Glo ATP, 48 h; series mostly up to 45.8 µM. The essentials:
as §1
Regarding `COc1ccc(-c2cc3c(C)nc(N)nc3n(C3CCC(OCCO)CC3)c2=O)cn1` (configuration not stated), the Potency is 18.7 nM (active).
On the same count and under the same terms, as for `Cc1ccc(NC(=O)C2(c3ccc4c(c3)OC(F)(F)O4)CC2)nc1-c1cccc(C(=O)O)c1`, the figure is 46.9 nM (active).
Regarding `C#Cc1cccc(Nc2ncnc3cc(OC)c(OCCCCCCC(=O)NO)cc23)c1`, the Potency is 74.3 nM (active).
Take `O=C(O)c1ccc2cc(-c3ccc(O)c(C45CC6CC(CC(C6)C4)C5)c3)ccc2c1`: the Potency was 526 nM (active).
The same measure, in the same setting: as for `CC(NCc1ccc2c(c1)nc(NC(=O)c1ccc(-c3cn[nH]c3)s1)n2CC(C)(C)O)C(C)(C)C` (configuration not stated), the figure is 372 nM (active).
Still for that read-out and setting: in the case of `Cc1cc(N2CCOCC2)cc2[nH]c(-c3c(NC[C@@H](O)c4cccc(Cl)c4)cc[nH]c3=O)nc12` it was 187 nM (active); in that of `CC1(O)CC(c2nc(-c3ccc4ccc(-c5ccccc5)nc4c3)c3c(N)nccn23)C1` (configuration not stated), 5900 nM (active).
On the same count and under the same terms, as for `Nc1cc(C(F)(F)F)c(-c2cc(N3CCOCC3)nc(N3CCOCC3)n2)cn1`, the figure is 469 nM (active); as for `Nc1ncnc2c1c(-c1cnc3[nH]ccc3c1)nn2C1CCCC1`, 209 nM (active).
With `CCN(CC)CCCCNc1ncc2cc(-c3cc(OC)cc(OC)c3)c(NC(=O)NC(C)(C)C)nc2n1`, the Potency was 8330 nM (active).
The same measure, in the same setting: as for `C[C@@]12O[C@@H](C[C@]1(O)CO)n1c3ccccc3c3c4c(c5c6ccccc6n2c5c31)CNC4=O`, the figure is 132 nM (active).
Still for that read-out and setting: as for `CN(C)CC=CC(=O)Nc1cc2c(Nc3ccc(F)c(Cl)c3)ncnc2cc1O[C@H]1CCOC1`, the figure is 4180 nM (active).
The same measure, in the same setting: as for `O=c1[nH]nc(Sc2ncc([N+](=O)[O-])s2)n1-c1ccc2c(c1)OCCO2`, the figure is 2090 nM (active).
For `COc1cc2c(NC3CCN(C(C)C)CC3)nc(C3CCCCC3)nc2cc1OCCCN1CCCC1`, the Potency is 4690 nM (active).
For `CCCCc1nc2cc(C=CC(=O)NO)ccc2n1CCN(CC)CC`, the Potency was 1480 nM (active).
The same measure, in the same setting: as for `Cn1cc(-c2[nH]c3cc(NC(=O)[C@H](N)C4CCCCC4)cc4c3c2C=NNC4=O)cn1`, the figure is 209 nM (active).
The same measure, in the same setting: in the case of `CC(=O)OCC(=O)[C@@]1(O)[C@H](C)C[C@H]2[C@@H]3C=C(C)C4=Cc5c(cnn5-c5ccccc5)C[C@]4(C)[C@@H]3[C@@H](O)C[C@@]21C` it was 5260 nM (active); in that of `CC1(C)CCC(c2ccc(Cl)cc2)=C(CN2CCN(c3ccc(C(=O)NS(=O)(=O)c4ccc(N[C@H](CCN5CCOCC5)CSc5ccccc5)c(S(=O)(=O)C(F)(F)F)c4)cc3)CC2)C1`, 16600 nM (active); in that of `CCn1cc(-c2ccnc3[nH]c(-c4cccc(CN(C)C)c4)cc23)c(-c2ccc(NC(=O)N(C)C)cc2)n1`, 1180 nM (active).
Still for that read-out and setting: as for `O=C(c1ccc(Nc2nccc(-c3cc4ccccc4s3)n2)cc1)N1CCC(N2CCCC2)CC1`, the figure is 4690 nM (active).
For the compound `CNC(=O)c1ccc(N2C(=S)N(c3cnc(C#N)c(C(F)(F)F)c3)C(=O)C23CCC3)cc1F`, the Potency is 264 nM (active).
Still for that read-out and setting: as for `COc1ccc(-n2nc(C(N)=O)c3c2C(=O)N(c2ccc(N4CCCCC4=O)cc2)CC3)cc1`, the entry is “inactive”; as for `OCc1ccc(-c2ccc(-c3ccc(CO)s3)o2)s1`, 6620 nM (active); as for `c1nc2nc(Nc3ccc(N4CCOCC4)cc3)nc(NC3CCCCC3)c2[nH]1`, 1480 nM (active).
On to `COc1cc(OC2CCN(C)CC2)ccc1Nc1ncc2c(n1)n(C1CCCC1)c(=O)n2C`, for which the Potency is 4690 nM (active).
In the case of `Nc1ncnc2c1c(-c1cccc(OCc3ccccc3)c1)cn2C1CC(CN2CCCC2)C1` (configuration not stated), the Potency was 8330 nM (active).
Same read-out and setting: as for `CC(C)c1cc(C(=O)N2Cc3ccc(CN4CCN(C)CC4)cc3C2)c(O)cc1O`, the figure is 148 nM (active).

A further assay is described as follows: Quantitative High-Throughput drug screen in 47 multiple myeloma cell lines against the NCATS MIPE library collection: VP6_DJ cell viability assay (AID 1919867). Further: nearly all actives have a fitted effect of over 40% in size. The note with it: ATP luminescence, 48 h; series mostly up to 45.8 µM. The essentials: as §1
With `COc1ccc(-c2cc3c(C)nc(N)nc3n(C3CCC(OCCO)CC3)c2=O)cn1` (configuration not stated), the Potency was 1 nM (active).
On the same count and under the same terms, as for `CCc1c2c(nc3ccc(O)cc13)-c1cc3c(c(=O)n1C2)COC(=O)[C@]3(O)CC`, the figure is 662 nM (active); as for `Cc1ccc(NC(=O)C2(c3ccc4c(c3)OC(F)(F)O4)CC2)nc1-c1cccc(C(=O)O)c1`, 46.9 nM (active); as for `C#Cc1cccc(Nc2ncnc3cc(OC)c(OCCCCCCC(=O)NO)cc23)c1`, 296 nM (active).
Same read-out and setting: as for `O=C(O)[C@H](Cc1c[nH]c2ccccc12)N1C(=O)c2ccccc2C1=O`, the figure is 48100 nM (active); as for `O=C(O)c1ccc2cc(-c3ccc(O)c(C45CC6CC(CC(C6)C4)C5)c3)ccc2c1`, 13200 nM (active).
`CC(NCc1ccc2c(c1)nc(NC(=O)c1ccc(-c3cn[nH]c3)s1)n2CC(C)(C)O)C(C)(C)C` (configuration not stated): the Potency is 187 nM (active).
Same read-out and setting: as for `Cc1cc(N2CCOCC2)cc2[nH]c(-c3c(NC[C@@H](O)c4cccc(Cl)c4)cc[nH]c3=O)nc12`, the figure is 148 nM (active); as for `CC1(O)CC(c2nc(-c3ccc4ccc(-c5ccccc5)nc4c3)c3c(N)nccn23)C1` (configuration not stated), 166 nM (active).
The same measure, in the same setting: in the case of `Nc1cc(C(F)(F)F)c(-c2cc(N3CCOCC3)nc(N3CCOCC3)n2)cn1` it was 743 nM (active); in that of `Nc1ncnc2c1c(-c1cnc3[nH]ccc3c1)nn2C1CCCC1`, 372 nM (active).
As to `CCN(CC)CCCCNc1ncc2cc(-c3cc(OC)cc(OC)c3)c(NC(=O)NC(C)(C)C)nc2n1`, the Potency is 10500 nM (active).
Still for that read-out and setting: in the case of `CCOc1ccccc1OCCNC(C)Cc1ccc(OC)c(S(N)(=O)=O)c1` (configuration not stated) it was “inactive”.
For the compound `COc1cc2nccc(Oc3ccc(NC(=O)C4(C(=O)Nc5ccc(F)cc5)CC4)cc3)c2cc1OC`, the Potency was 3720 nM (active).
The same measure, in the same setting: in the case of `C[C@@]12O[C@@H](C[C@]1(O)CO)n1c3ccccc3c3c4c(c5c6ccccc6n2c5c31)CNC4=O` it was 264 nM (active); in that of `CN(C)CC=CC(=O)Nc1cc2c(Nc3ccc(F)c(Cl)c3)ncnc2cc1O[C@H]1CCOC1`, 590 nM (active); in that of `O=c1[nH]nc(Sc2ncc([N+](=O)[O-])s2)n1-c1ccc2c(c1)OCCO2`, 2350 nM (active).
Same read-out and setting: as for `COc1cc2c(NC3CCN(C(C)C)CC3)nc(C3CCCCC3)nc2cc1OCCCN1CCCC1`, the figure is 5900 nM (active).
Still for that read-out and setting: in the case of `O=C(Nc1cc(C(F)(F)F)cc(C(F)(F)F)c1)c1cc(Cl)ccc1O` it was 526 nM (active); in that of `CCCCc1nc2cc(C=CC(=O)NO)ccc2n1CCN(CC)CC`, 10.5 nM (active).
For the compound `Cn1cc(-c2[nH]c3cc(NC(=O)[C@H](N)C4CCCCC4)cc4c3c2C=NNC4=O)cn1`, the Potency was 1870 nM (active).
Same read-out and setting: in the case of `O=C(C=Cc1cccc(S(=O)(=O)Nc2ccccc2)c1)NO` it was 855 nM (active); in that of `CC(=O)OCC(=O)[C@@]1(O)[C@H](C)C[C@H]2[C@@H]3C=C(C)C4=Cc5c(cnn5-c5ccccc5)C[C@]4(C)[C@@H]3[C@@H](O)C[C@@]21C`, 9350 nM (active); in that of `CC1(C)CCC(c2ccc(Cl)cc2)=C(CN2CCN(c3ccc(C(=O)NS(=O)(=O)c4ccc(N[C@H](CCN5CCOCC5)CSc5ccccc5)c(S(=O)(=O)C(F)(F)F)c4)cc3)CC2)C1`, 372 nM (active).
With `CCn1cc(-c2ccnc3[nH]c(-c4cccc(CN(C)C)c4)cc23)c(-c2ccc(NC(=O)N(C)C)cc2)n1`, the Potency is 1480 nM (active).
For `O=C(c1ccc(Nc2nccc(-c3cc4ccccc4s3)n2)cc1)N1CCC(N2CCCC2)CC1`, the Potency is 3320 nM (active).
Same read-out and setting: as for `CNC(=O)c1ccc(N2C(=S)N(c3cnc(C#N)c(C(F)(F)F)c3)C(=O)C23CCC3)cc1F`, the figure is 1050 nM (active); as for `C=CC(=O)Nc1cccc(Oc2nc(Nc3ccc(N4CCN(C)CC4)cc3OC)ncc2Cl)c1`, 18.7 nM (active); as for `OCc1ccc(-c2ccc(-c3ccc(CO)s3)o2)s1`, 20900 nM (active).
Still for that read-out and setting: as for `c1nc2nc(Nc3ccc(N4CCOCC4)cc3)nc(NC3CCCCC3)c2[nH]1`, the figure is 3320 nM (active); as for `COc1cc(OC2CCN(C)CC2)ccc1Nc1ncc2c(n1)n(C1CCCC1)c(=O)n2C`, 4180 nM (active).
As to `Nc1ncnc2c1c(-c1cccc(OCc3ccccc3)c1)cn2C1CC(CN2CCCC2)C1` (configuration not stated), the Potency was 743 nM (active).
Still for that read-out and setting: in the case of `CC(C)c1cc(C(=O)N2Cc3ccc(CN4CCN(C)CC4)cc3C2)c(O)cc1O` it was 148 nM (active).
